# According to the supplement of paper PMC9262897, “Low-cost anti-mycobacterial drug discovery using engineered E. coli” (Nature Communications, 2022):
# Counter-ions that a name gives are not always drawn. ± gives the standard deviation of the averaged measurements.
# What was measured:
# Assay in all cases: growth (OD600 after 10 h); higher = more growth (less inhibition)
# [1] = system: E. coli TESEC Alr+ wild-type control; conditions: compound 0.1 mM; raw OD600 reference: median of DMSO wells 0.241, cell-free background 0.041
# Protocol: (§1)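 TESEC Mtb Alr E. coli, or the Alr+ wild-type control, in 384-well plates with Prestwick library compounds at 0.1 mM and 1% DMSO, across arabinose induction levels of 1E3 to 1E7 nM. Growth is read as OD600 after 10 h at 37 °C in triplicate biological replicates.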
# E. coli TESEC Mtb Alr [2] = conditions: compound 0.1 mM
# Protocol: as §1
# E. coli TESEC Mtb Asd = conditions: compound 0.1 mM
# Protocol: (§2)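 TESEC E. coli strains in which the native enzyme is deleted and replaced by arabinose-inducible Mtb Asd, DapB, CysH or TrpD, each grown in its selective medium. Strains were screened against the Prestwick library at 0.1 mM and 1% DMSO in 384-well format at low and high arabinose induction. Growth is read as OD600 after 10 h in triplicate.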
# E. coli TESEC Mtb Alr [3] = conditions: compound 0.1 mM; remark: listed apart in the source
# Protocol: (§3)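 TESEC Mtb Alr E. coli (ΔaraC ΔtolC ΔentC Δalr ΔdadX, arabinose-inducible Mtb Alr) or the Alr+ wild-type control strain, grown in defined M9-fructose medium without D-alanine in 96-well plates with Prestwick library compounds at 0.1 mM and 1% DMSO. Low Alr induction is 0.1 µM arabinose and high induction is 10 mM arabinose.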
# [4] = system: E. coli TESEC Alr+ wild-type control; conditions: compound 0.1 mM; raw OD600 reference: median of DMSO wells 0.49, cell-free background 0.052
# Protocol: as §3
# E. coli TESEC Mtb DapB = conditions: compound 0.1 mM
# Protocol: as §2
# [5] = arabinose 1000 nM, raw OD600 reference: median of DMSO wells 0.294, cell-free background 0.041
# [6] = arabinose 10000 nM, raw OD600 reference: median of DMSO wells 0.264, cell-free background 0.041
# [7] = arabinose 100000 nM, raw OD600 reference: median of DMSO wells 0.201, cell-free background 0.041
# [8] = arabinose 1000000 nM, raw OD600 reference: median of DMSO wells 0.193, cell-free background 0.041
# [9] = arabinose 10000000 nM, raw OD600 reference: median of DMSO wells 0.146, cell-free background 0.041
# [10] = arabinose induction (level): High, raw OD600 reference: median of DMSO wells 0.331, cell-free background 0.041
# [11] = arabinose induction (level): Low, raw OD600 reference: median of DMSO wells 0.417, cell-free background 0.041
# [12] = arabinose 100 nM, raw OD600 reference: median of DMSO wells 0.413, cell-free background 0.052
# [13] = arabinose 10000000 nM, raw OD600 reference: median of DMSO wells […], cell-free background 0.052
# [14] = arabinose induction (level): High, raw OD600 reference: median of DMSO wells […], cell-free background 0.041
# [15] = arabinose induction (level): Low, raw OD600 reference: median of DMSO wells 0.227, cell-free background 0.041
SMILES,growth [1],growth (E. coli TESEC Mtb Alr [2]; [5]),growth (E. coli TESEC Mtb Alr [2]; [6]),growth (E. coli TESEC Mtb Alr [2]; [7]),growth (E. coli TESEC Mtb Alr [2]; [8]),growth (E. coli TESEC Mtb Alr [2]; [9]),growth (E. coli TESEC Mtb Asd; [10]),growth (E. coli TESEC Mtb Asd; [11]),growth (E. coli TESEC Mtb Alr [3]; [12]),growth (E. coli TESEC Mtb Alr [3]; [13]),growth [4],growth (E. coli TESEC Mtb DapB; [14]),growth (E. coli TESEC Mtb DapB; [15])
COCC(=O)Nc1c(I)c(C(=O)NCC(O)CO)c(I)c(C(=O)N(C)CC(O)CO)c1I (configuration not stated) [Iopromide],0.259 ± 0.016,0.329 ± 0.021,0.289 ± 0.014,0.237 ± 0.0091,0.188 ± 0.0057,0.156 ± 0.013,0.491 ± 0.0086,0.464 ± 0.028,0.401 ± 0.019,0.349 ± 0.018,–,–,–
Cc1c(NC(=O)c2cccnc2)c(=O)n(-c2ccccc2)n1C [Nifenazone],0.251 ± 0.0067,0.305 ± 0.0092,0.27 ± 0.0045,0.212 ± 0.024,0.183 ± 0.0036,0.1554 ± 0.001,0.309 ± 0.066,0.411 ± 0.1,0.413 ± 0.017,0.339 ± 0.011,–,–,–
Nc1nc(/C(=C/CC(=O)O)C(=O)N[C@@H]2C(=O)N3C(C(=O)O)=CCS[C@H]23)cs1 [Ceftibuten],0.146 ± 0.0038,0.0633 ± 0.0031,0.04393 ± 0.00032,0.141 ± 0.012,0.138 ± 0.0075,0.177 ± 0.004,0.158 ± 0.0053,0.0769 ± 0.00091,0.0471 ± 0.00072,0.273 ± 0.01,–,–,–
CC1(C)[C@H](C(=O)O)N2C(=O)C[C@H]2S1(=O)=O [Sulbactam],0.241 ± 0.0052,0.305 ± 0.0083,0.263 ± 0.0075,0.244 ± 0.009,0.202 ± 0.015,0.165 ± 0.01,0.39 ± 0.029,0.438 ± 0.016,0.409 ± 0.0061,0.361 ± 0.011,–,–,–
C[C@@H]1C[C@H]2[C@@H]3C[C@H](F)C4=CC(=O)C=C[C@]4(C)[C@@]3(F)[C@@H](O)C[C@]2(C)[C@@]1(O)C(=O)CO [Flumethasone],0.212 ± 0.0028,0.275 ± 0.013,0.256 ± 0.0067,0.188 ± 0.0075,0.154 ± 0.0069,0.127 ± 0.0043,0.231 ± 0.007,0.429 ± 0.022,0.402 ± 0.0073,0.307 ± 0.013,–,–,–
Clc1ccc(Nc2nnc(Cc3ccncc3)c3ccccc23)cc1 [Vatalanib],0.104 ± 0.031,0.0967 ± 0.038,0.0476 ± 0.003,0.0763 ± 0.0031,0.0489 ± 0.0002,0.0787 ± 0.0014,0.112 ± 0.017,0.0893 ± 0.021,0.303 ± 0.17,0.0605 ± 0.0043,–,–,–
N#Cc1cc(NC(=O)C(=O)O)c(Cl)c(NC(=O)C(=O)O)c1 [Lodoxamide],0.264 ± 0.0031,0.315 ± 0.006,0.2862 ± 0.0018,0.173 ± 0.0062,0.205 ± 0.013,0.134 ± 0.0054,0.228 ± 0.029,0.366 ± 0.035,0.404 ± 0.014,0.348 ± 0.024,–,–,–
COc1ccc2cc([C@@H](C)C(=O)O)ccc2c1 [(R) -Naproxen sodium salt],0.263 ± 0.0059,0.311 ± 0.018,0.275 ± 0.0043,0.198 ± 0.0079,0.183 ± 0.0045,0.141 ± 0.0034,0.484 ± 0.02,0.341 ± 0.077,0.408 ± 0.0092,0.317 ± 0.0088,–,–,–
CCCN(CCC)S(=O)(=O)c1ccc(C(=O)O)cc1 [Probenecid],0.226 ± 0.0059,0.254 ± 0.0078,0.261 ± 0.011,0.221 ± 0.047,0.153 ± 0.0022,0.159 ± 0.0038,0.346 ± 0.12,0.371 ± 0.07,0.4 ± 0.016,0.267 ± 0.0045,0.49 ± 0.048,–,–
Cc1c(N)c(=O)n(-c2ccccc2)n1C [Ampyrone],0.25 ± 0.0062,0.289 ± 0.008,0.267 ± 0.019,0.217 ± 0.02,0.187 ± 0.0029,0.146 ± 0.007,0.368 ± 0.033,0.446 ± 0.01,0.414 ± 0.0049,0.3598 ± 0.0033,–,–,–
CC1(C)OC(=O)NC1=O [Dimethadione],0.243 ± 0.0066,0.295 ± 0.016,0.2697 ± 0.0012,0.191 ± 0.017,0.184 ± 0.0086,0.139 ± 0.0053,0.292 ± 0.005,0.414 ± 0.022,0.406 ± 0.017,0.347 ± 0.011,0.526 ± 0.075,–,–
CC[C@H](c1ccc(O)cc1)[C@@H](CC)c1ccc(O)cc1 [Hexestrol],0.0495 ± 0.0091,0.048 ± 0.0092,0.0398 ± 0.00072,0.0479 ± 0.0054,0.0459 ± 0.0019,0.0616 ± 0.024,0.0495 ± 0.0033,0.0486 ± 0.0013,0.0666 ± 0.025,0.05173 ± 0.0004,–,–,–
Cc1ccccc1N1C(=O)c2cc(S(N)(=O)=O)c(Cl)cc2NC1C (configuration not stated) [Metolazone],0.214 ± 0.0042,0.226 ± 0.031,0.258 ± 0.0029,0.214 ± 0.0094,0.136 ± 0.004,0.1376 ± 0.00093,0.386 ± 0.049,0.422 ± 0.091,0.4 ± 0.018,0.292 ± 0.011,–,–,–
OCCN(CCO)c1nc(N2CCCCC2)c2nc(N(CCO)CCO)nc(N3CCCCC3)c2n1 [Dipyridamole],0.0642 ± 0.0085,0.0575 ± 0.0086,0.0482 ± 0.0011,0.0725 ± 0.015,0.05417 ± 0.00046,0.135 ± 0.016,0.079 ± 0.002,0.0913 ± 0.034,0.068 ± 0.006,0.0709 ± 0.0012,–,–,–
CN(C)C/C=C(/c1ccc(Br)cc1)c1cccnc1 [Zimelidine dihydrochloride monohydrate],0.2066 ± 0.0016,0.261 ± 0.0081,0.255 ± 0.028,0.192 ± 0.028,0.153 ± 0.0035,0.134 ± 0.0035,0.237 ± 0.037,0.413 ± 0.022,0.397 ± 0.01,0.303 ± 0.028,–,–,–
CCN(CC)CCNC(=O)c1cc(Cl)c(N)cc1OC [Metoclopramide monohydrochloride],0.2268 ± 0.0011,–,–,–,–,–,0.252 ± 0.015,0.485 ± 0.011,0.409 ± 0.0098,0.358 ± 0.0081,0.633 ± 0.05,0.193 ± 0.01,0.221 ± 0.018
C[C@]12CCC(=O)C=C1CC[C@@H]1[C@@H]2[C@@H](O)C[C@@]2(C)[C@H]1CC[C@]2(O)C(=O)CO [Hydrocortisone base],0.218 ± 0.012,–,–,–,–,–,0.294 ± 0.076,0.307 ± 0.074,0.407 ± 0.0089,0.302 ± 0.0092,0.578 ± 0.1,0.183 ± 0.017,0.209 ± 0.047
Cc1cccc(N(C)C(=S)Oc2ccc3ccccc3c2)c1 [Tolnaftate],0.255 ± 0.019,–,–,–,–,–,0.281 ± 0.07,0.246 ± 0.047,0.384 ± 0.015,0.264 ± 0.064,0.465 ± 0.0063,0.174 ± 0.012,0.243 ± 0.029
CC(=O)S[C@@H]1CC2=CC(=O)CC[C@]2(C)[C@H]2CC[C@@]3(C)[C@@H](CC[C@@]34CCC(=O)O4)[C@H]12 [Spironolactone],0.121 ± 0.0068,–,–,–,–,–,0.167 ± 0.021,0.313 ± 0.041,0.389 ± 0.026,0.0959 ± 0.016,0.331 ± 0.022,0.1363 ± 0.001,0.178 ± 0.018
Cc1c(C)c2c(c(C)c1O)CCC(C)(COc1ccc(CC3SC(=O)NC3=O)cc1)O2 (configuration not stated) [Troglitazone],0.0771 ± 0.022,–,–,–,–,–,0.0511 ± 0.00036,0.0536 ± 0.0033,0.0885 ± 0.025,0.0573 ± 0.00085,0.445 ± 0.029,0.08 ± 0.0038,0.126 ± 0.04
